Assay [1] can be described thus: Nuclear factor erythroid 2-related factor 2/antioxidant responsive element (Nrf2/ARE) small molecule agonists: qHTS cell viability counter screen in human keratinocytes (AID 1919968; active = well fitted curve in the direction sought with a large enough effect in the repeat runs; an effect the other way counts as inactive or inconclusive; note: nearly all actives have a fitted effect of over 55% in size). In a few lines: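 Stably transfected HaCaT (KeratinoSens), 1,500/well. Test agents in DMSO were applied for 23 h, 37 C/5% CO2. CellTiter-Fluor was incubated 1 h before the fluorescence read.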
Background: qHTS replaces the single test concentration by a dilution series.

Assay [2] in a line: Nuclear factor erythroid 2-related factor 2/antioxidant responsive element (Nrf2/ARE) small molecule agonists: luciferase reporter gene qHTS assay in human keratinocytes (AID 1919969). Note: nearly all actives have a fitted effect of over 35% in size. Note: potency is the fitted concentration of half-maximal effect.
Assay [3] deals with Gonadotropin-releasing hormone receptor (Homo sapiens) (UniProt P30968). The assay can be described thus: Human gonadotropin-releasing hormone receptor (GnRHR) small molecule agonists, calcium flux assay in GnRHR-HEK293 cells (AID 1920063). Note: nearly all actives have a fitted effect of over 35% in size. An outline of the steps: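 Stable human GnRHR HEK293 line. 18 h plating, then calcium dye for 1 h at 37 C. Agonist-mode compound addition from DMSO stocks; fluorescence monitored 3 min.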
Background: Calcium assays in cells follow changes in intracellular calcium, usually with a dye or a luminescent sensor.

A short description of assay [4]: G protein-coupled receptor (GPCR) small molecule agonists, calcium flux assay: HEK293 wild type cell line counter screen (AID 1920065). In a few lines:
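Following 18 h incubation at 37 C/5% CO2, plates got calcium dye for 1 h; compounds, ATP or DMSO were then pinned in and fluorescence followed kinetically (480/540 nm).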

Assay [5] in a line: p53 small molecule agonists, cell-based qHTS assay with human liver microsomes (AID 1963577). In a few lines: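 p53RE-bla cells, 4,000/well, compound added after 5 h, with human liver microsomes 0.5 mg/mL and NADPH 0.5 mg/mL final; 16 h at 37 C, then LiveBLAzer 2 h RT, fluorescence.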
Assay [6] in a line: p53 small molecule agonists, cell-based qHTS assay with rat liver microsomes (AID 1963578). An outline of the steps: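 p53RE-bla cells, 4,000/well, pre-incubated 5 h, then given compounds plus rat liver microsomes (0.5 mg/mL final) and NADPH (0.5 mg/mL final). Incubation 16 h at 37 C; beta-lactamase reporter read by LiveBLAzer fluorescence after 2 h at room temperature.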
Assay [7] in a line: p53 small molecule agonists, cell-based qHTS assay with human liver microsomes: qHTS cell viability counter screen (AID 1963579). Note: nearly all actives have a fitted effect of over 45% in size. In a few lines: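 p53RE-bla cells, 4,000/well, dosed 5 hours after plating, with human liver microsomes (0.5 mg/mL final) plus NADPH (0.5 mg/mL final), 16 hours at 37 C. Viability read as CellTiter-Glo luminescence after 30 min at room temperature.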

Assay [8] is described as follows: p53 small molecule agonists, cell-based qHTS assay with rat liver microsomes: qHTS cell viability counter screen (AID 1963580). Note: nearly all actives have a fitted effect of over 45% in size. An outline of the steps:
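Luminescent ATP readout (CellTiter-Glo, 30 min at room temperature) reports viability of p53RE-bla HCT-116 cells after 16 h at 37 C with test compounds under metabolic activation by rat liver microsomes and NADPH at 0.5 mg/mL final each.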

Assay [9] is described as follows: p53 small molecule agonists, cell-based qHTS assay: qHTS cell viability counter screen (AID 1963581). Note: nearly all actives have a fitted effect of over 45% in size. An outline of the steps:
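qHTS counter screen: 16 h compound exposure at 37 C of p53RE-bla HCT-116 cells (4,000 per well, seeded 5 h prior), cell viability by ATP luminescence.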

A short description of assay [10]: p53 small molecule agonists, cell-based qHTS assay (AID 1963582; active = well fitted activation curve with a large enough effect in the signal ratio in the repeat runs, not every such curve was filed as active; the % refers to the signal ratio). An outline of the steps:
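Measured: fluorescence from cleaved LiveBLAzer substrate. System: p53RE-bla cells, 16 h compound treatment at 37 C, 2 h substrate step at room temperature.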

In assay [11] the target is 5-hydroxytryptamine receptor 2A (Homo sapiens) (UniProt P28223). The assay can be described thus: 5-hydroxytryptamine receptor 2A (HTR2A) small molecule antagonists, cell-based qHTS assay (AID 1963586). Note: nearly all actives have a fitted effect of over 45% in size. Note: potency is the fitted concentration of half-maximal effect. In a few lines: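 CHO cells stably expressing human HTR2A were plated for 18 h at 37 C, then loaded with calcium dye for 1 h. Compounds were preincubated 5 min at room temperature before DOI (4 nM solution) was added. Kinetic fluorescence was read for 3 min.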

The target is the same in assay [12]. The assay can be described thus: 5-hydroxytryptamine receptor 2A (HTR2A) small molecule agonists, cell-based qHTS assay (AID 1963587). Note: nearly all actives have a fitted effect of over 30% in size. In a few lines: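 HTR2A-CHO cells, plated 18 h at 37 C/5% CO2, dye-loaded 1 h at 37 C; compounds in DMSO added by pin tool (agonist mode). Intracellular calcium flux read as kinetic fluorescence on FDSS over 2 min at 1 s intervals.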

Assay [13] concerns the target Muscarinic acetylcholine receptor M1 (Homo sapiens) (UniProt P11229). Briefly: Cholinergic receptor muscarinic 1 (CHRM1) small molecule antagonists, cell-based qHTS assay (AID 1963588). Note: nearly all actives have a fitted effect of over 40% in size. In a few lines: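 Compounds were tested at 15 concentrations in three independent runs. Dye-loaded CHRM1-CHO cells were exposed 5 min at room temperature before stimulation by acetylcholine added at 50nM. Intracellular calcium was read kinetically on FDSS for 3 min.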

For assay [14] the target is unchanged. The assay can be described thus: Cholinergic receptor muscarinic 1 (CHRM1) small molecule agonists, cell-based qHTS assay (AID 1963589). Note: nearly all actives have a fitted effect of over 35% in size. An outline of the steps: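 Kinetic fluorescence (1 s intervals) of calcium-sensitive dye in human M1 CHO cells after compound addition; cells pre-incubated 18 h at 37 C/5% CO2 and dye-loaded 1 h.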
The nature of assay [15]: cAMP Responsive Elements (CRE) small molecule agonists, cell-based qHTS assay (AID 1963590). An outline of the steps:
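Test agents in DMSO were incubated 3 h at 37 C/5% CO2 with CRE-bla HEK 293T cells seeded 18 h earlier; LiveBLAzer B/G FRET substrate was added and read after 2 h at room temperature.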

The nature of assay [16]: cAMP Responsive Elements (CRE) small molecule antagonists, cell-based qHTS assay (AID 1963591; active = well fitted inhibition curve with a large enough effect in the signal ratio in the repeat runs, not every such curve was filed as active; the % refers to the signal ratio). An outline of the steps:
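Reporter line CRE-bla HEK 293T in dialyzed-FBS DMEM; cells preincubated 18 h, treated 3 h with compound plus NKH477 (0.25 uM final); LiveBLAzer FRET, 2 h RT.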

Assay [17] has as its target Beta-2 adrenergic receptor (Homo sapiens) (UniProt P07550). The assay can be described thus: Adrenergic beta2 receptor (ADRB2) small molecule antagonists, cell-based qHTS assay (AID 1963592). Note: series mostly up to about 92 µM; nearly all actives have a fitted effect of over 50% in size. In a few lines: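 Assay format: CHO-ADRB2 cells, 18-20hr seeding at 37C/5% CO2, then compound plus 1nM isoproterenol agonist mix for 0.5hr RT. Homogeneous time-resolved fluorescence cAMP detection after 1hr, expressed as 665/615 nm ratio.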

For assay [18], the target named is D(2) dopamine receptor (Homo sapiens) (UniProt P14416). Briefly: Dopamine D2 receptor (DRD2) small molecule agonists, cell-based qHTS assay (AID 1963594). Note: nearly all actives have a fitted effect of over 35% in size. An outline of the steps:
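HEK293 cells stably expressing DRD2 were cultured 24 h at 37 C, then given Ro20-1724 (0.1 mM final) and compounds for 10 min at room temperature. NKH477 (200nM) was then added for 30 min. cAMP was read by HTRF.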

For assay [19] the target is unchanged. Briefly: Dopamine D2 receptor (DRD2) small molecule antagonists, cell-based qHTS assay (AID 1963595; active = well fitted inhibition curve with a large enough effect in the signal ratio in the repeat runs, with a control signal flat; the % refers to the signal ratio). In a few lines:
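HEK293 cells stably expressing DRD2, preincubated with 0.1 mM Ro20-1724 and compounds 10 min, were stimulated with 200 nM NKH477 plus 12 nM quinpirole for 30 min at room temperature; cAMP measured by HTRF (665/620 nm).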

In assay [20] the target is KiSS-1 receptor (Homo sapiens) (UniProt Q969F8). The assay can be described thus: Human kisspeptin (KISS1R) small molecule agonists, calcium flux assay in KISS1R-HEK293 cells (AID 1920064; active = well fitted curve in the direction sought with a large enough effect in the repeat runs; an effect the other way counts as inactive or inconclusive). An outline of the steps: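 After overnight (18 h) culture at 37 C/5% CO2, human KISS1R-HEK293 cells received calcium dye for 1 h, then test compound; emission at 540 nm (excitation 480 nm) was tracked for 3 min.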

The structures appear in SMILES notation. “And” between values parts separate entries of the source, which are not always exact repeats. Equal values may be shown once. Records with an inconclusive call do not appear. Some compounds were tested as several samples or in several runs, with calls that do not always agree. The source made the active and inactive calls. Unless noted, calls come from the whole dose curve.

Muscarinic acetylcholine receptor M1 (Homo sapiens), sequence (P11229 whole entry, looked up): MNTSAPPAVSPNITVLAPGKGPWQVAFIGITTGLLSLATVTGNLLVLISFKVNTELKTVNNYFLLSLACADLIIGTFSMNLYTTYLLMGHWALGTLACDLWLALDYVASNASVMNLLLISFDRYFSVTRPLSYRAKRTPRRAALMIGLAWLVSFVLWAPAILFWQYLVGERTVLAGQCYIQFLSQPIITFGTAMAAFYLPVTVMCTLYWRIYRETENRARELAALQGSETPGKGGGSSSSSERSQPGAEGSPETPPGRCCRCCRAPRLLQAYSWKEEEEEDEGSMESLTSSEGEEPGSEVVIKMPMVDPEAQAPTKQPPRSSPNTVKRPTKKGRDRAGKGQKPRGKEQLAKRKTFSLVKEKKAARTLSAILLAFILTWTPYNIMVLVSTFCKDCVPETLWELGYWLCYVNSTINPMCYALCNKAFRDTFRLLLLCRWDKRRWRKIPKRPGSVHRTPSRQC
D(2) dopamine receptor (Homo sapiens), sequence (P14416 whole entry, looked up): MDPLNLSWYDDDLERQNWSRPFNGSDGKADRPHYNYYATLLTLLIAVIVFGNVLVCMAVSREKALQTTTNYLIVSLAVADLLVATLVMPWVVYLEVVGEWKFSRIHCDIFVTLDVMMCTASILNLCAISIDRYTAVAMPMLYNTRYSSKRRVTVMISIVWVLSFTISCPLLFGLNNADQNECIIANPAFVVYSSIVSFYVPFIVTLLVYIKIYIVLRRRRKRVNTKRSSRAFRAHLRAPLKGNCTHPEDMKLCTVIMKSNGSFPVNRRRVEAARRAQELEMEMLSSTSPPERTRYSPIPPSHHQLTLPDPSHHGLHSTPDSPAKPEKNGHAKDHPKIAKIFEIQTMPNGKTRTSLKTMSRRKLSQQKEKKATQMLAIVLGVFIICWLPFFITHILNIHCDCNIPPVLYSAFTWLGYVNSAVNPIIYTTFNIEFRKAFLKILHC
Gonadotropin-releasing hormone receptor (Homo sapiens), sequence (P30968 whole entry, looked up): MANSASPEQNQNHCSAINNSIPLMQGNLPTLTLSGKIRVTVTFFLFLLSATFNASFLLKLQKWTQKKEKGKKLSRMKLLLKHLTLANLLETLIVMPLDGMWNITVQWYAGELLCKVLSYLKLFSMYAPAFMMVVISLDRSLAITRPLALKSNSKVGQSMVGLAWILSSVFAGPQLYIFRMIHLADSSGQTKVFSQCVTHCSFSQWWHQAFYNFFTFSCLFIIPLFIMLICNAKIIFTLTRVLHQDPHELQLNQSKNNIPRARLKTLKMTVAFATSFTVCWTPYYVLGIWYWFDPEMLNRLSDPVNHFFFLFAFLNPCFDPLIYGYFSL
KiSS-1 receptor (Homo sapiens), sequence (Q969F8 whole entry, looked up): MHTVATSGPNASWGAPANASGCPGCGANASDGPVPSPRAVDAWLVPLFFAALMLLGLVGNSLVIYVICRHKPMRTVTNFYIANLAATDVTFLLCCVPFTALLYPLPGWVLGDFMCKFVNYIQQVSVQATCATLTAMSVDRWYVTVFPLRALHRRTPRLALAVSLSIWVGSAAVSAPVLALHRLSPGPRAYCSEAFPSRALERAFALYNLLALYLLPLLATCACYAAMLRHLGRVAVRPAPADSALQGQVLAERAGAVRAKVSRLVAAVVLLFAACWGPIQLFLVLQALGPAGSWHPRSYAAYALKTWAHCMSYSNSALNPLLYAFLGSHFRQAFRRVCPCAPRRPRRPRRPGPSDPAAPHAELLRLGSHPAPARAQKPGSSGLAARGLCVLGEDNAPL
Beta-2 adrenergic receptor (Homo sapiens), sequence (P07550 whole entry, looked up): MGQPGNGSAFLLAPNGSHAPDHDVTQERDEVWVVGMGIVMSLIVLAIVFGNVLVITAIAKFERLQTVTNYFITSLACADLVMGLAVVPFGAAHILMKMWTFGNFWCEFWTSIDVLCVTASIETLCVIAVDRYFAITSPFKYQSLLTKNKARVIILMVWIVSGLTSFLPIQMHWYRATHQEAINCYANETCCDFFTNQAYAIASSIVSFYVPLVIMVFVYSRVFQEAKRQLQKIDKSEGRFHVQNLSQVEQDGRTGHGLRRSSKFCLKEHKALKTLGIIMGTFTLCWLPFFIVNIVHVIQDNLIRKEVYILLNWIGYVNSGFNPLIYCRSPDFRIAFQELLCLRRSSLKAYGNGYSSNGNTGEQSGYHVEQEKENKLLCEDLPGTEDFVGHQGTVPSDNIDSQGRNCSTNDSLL
5-hydroxytryptamine receptor 2A (Homo sapiens), sequence (P28223 whole entry, looked up): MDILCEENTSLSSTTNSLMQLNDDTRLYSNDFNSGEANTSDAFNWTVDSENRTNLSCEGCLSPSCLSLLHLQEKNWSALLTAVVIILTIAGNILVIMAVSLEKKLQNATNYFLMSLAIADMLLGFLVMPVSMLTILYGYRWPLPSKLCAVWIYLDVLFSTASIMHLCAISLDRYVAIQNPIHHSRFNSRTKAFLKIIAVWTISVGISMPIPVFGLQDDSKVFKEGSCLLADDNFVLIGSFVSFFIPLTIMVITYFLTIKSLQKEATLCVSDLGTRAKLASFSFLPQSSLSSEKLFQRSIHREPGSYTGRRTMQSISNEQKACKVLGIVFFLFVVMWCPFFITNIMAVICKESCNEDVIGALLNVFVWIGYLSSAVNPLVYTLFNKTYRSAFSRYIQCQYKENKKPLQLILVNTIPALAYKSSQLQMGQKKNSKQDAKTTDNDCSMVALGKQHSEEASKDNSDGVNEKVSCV

`CCCCOC(=O)CCC(=O)OCCCC`: the Potency result in assay [1], in [2], in assay [3], in assay [4], in [5] and in assay [6] was “inactive” each time. Also, the Potency result in [7], in [8], in [9], in assay [10], in [11] and in assay [12] was “inactive” throughout. The Potency entry in assay [13], in [14], in assay [15], in assay [16], in [17] and in [18] was “inactive” throughout. The Potency entry in assay [19] was “inactive”.
Turning to `N#CCc1ccccc1`, the Potency entry in assay [1], in assay [2], in [3], in assay [4], in assay [5] and in assay [6] was “inactive” throughout. For the same compound, the Potency result in [7], in assay [8], in [9], in assay [10], in [11] and in assay [12] was “inactive” in each case. The Potency result in assay [13], in [14], in [15], in assay [16], in assay [17] and in assay [18] was “inactive” throughout. For the same compound, in [19], the Potency entry is “inactive”.
As for `CCCCOC(=O)COC(=O)c1ccccc1C(=O)OCCCC`, the Potency result in assay [1], in assay [2], in [3], in [20], in [5] and in assay [6] was “inactive” each time. Also, the Potency result in [8], in [10], in [12], in assay [13], in [14] and in assay [15] was “inactive” in each case. The Potency entry in assay [16], in assay [17] and in assay [18] was “inactive” throughout.
Turning to `Nc1ccc(-c2ccc(N)c(Cl)c2)cc1Cl`, the Potency result in [1], in assay [2], in assay [3], in assay [20], in assay [5] and in assay [6] was “inactive” each time. The Potency entry in [8], in assay [9], in [12], in assay [13], in [14] and in [15] was “inactive” throughout. Further, the Potency result in assay [16], in assay [17], in [18] and in assay [19] was “inactive” each time. For the same compound, the Potency in [11] is 21.2 µM (active) and 17.5 µM (active) and 29.8 µM (active).
In the case of `CC(C)c1ccc(OP(=O)(Oc2ccc(C(C)C)cc2)Oc2ccc(C(C)C)cc2)cc1`, the Potency entry in assay [1], in assay [3], in assay [20], in assay [7], in assay [8] and in assay [9] was “inactive” each time. Besides, the Potency result in [11], in assay [12], in [13], in [14], in assay [16] and in assay [17] was “inactive” throughout. In addition, the Potency entry in assay [18] and in [19] was “inactive” throughout. In assay [2], the Potency was 61.6 µM (active) and inactive and 30.6 µM (active).
Consider `ClC(Cl)c1ccccc1`, for which the Potency result in assay [1], in assay [2], in [3], in [20], in [7] and in [8] was “inactive” each time. The Potency entry in assay [9], in assay [11], in [12], in assay [13], in assay [14] and in assay [15] was “inactive” throughout. Also, the Potency entry in assay [17], in [18] and in assay [19] was “inactive” in each case.
For the compound `BrCc1ccc(Br)cc1`, the Potency result in assay [1], in assay [2], in assay [3], in assay [20], in [5] and in assay [6] was “inactive” throughout. Also, the Potency result in [7], in assay [9], in assay [10], in assay [11], in assay [12] and in [13] was “inactive” throughout. Further, the Potency entry in [14], in assay [15], in assay [16], in assay [17], in assay [18] and in assay [19] was “inactive” throughout.
Consider `CCN(CC)C(=O)SCc1ccc(Cl)cc1`, for which the Potency entry in assay [1], in [2], in assay [3], in [20], in [7] and in [8] was “inactive” throughout. Besides, the Potency entry in [9], in assay [10], in [12], in [14], in assay [15] and in [16] was “inactive” each time. The Potency entry in assay [17] was “inactive”.
